High-throughput results: PubChem, National Center for Advancing Translational Sciences (NCATS)
Rows were chosen to be rich in hits. Some 10% of all compounds tested hit in one or more screens of this group.
L3MBTL1 block – inhibitors of human L3MBTL1; Potency, µM (series often up to 57.1 µM), for inactives: top-dose activity, negative = inhibition, usual class: inhibitors; AID 485360; actives 0.66% (n = 230,000); Q9Y468; AlphaScreen L3MBTL1–H3K9me1 peptide binding; further: on the % scale 0 is the no-effect control and ±100 the full control effect; nearly all actives have a fitted effect of over 60% in size
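AlphaScreen assay: L3MBTL1 (50 nM final) was preincubated 30 min at room temperature with biotinylated H3(1-15)K9me1 peptide (75 nM final), then 30 min with library compounds; streptavidin donor and nickel chelate acceptor beads (10 ug/mL final) added, 30 min dark.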
GLS inhibitor – glutaminase GLS (human) inhibition | Potency, µM (top dose mostly 45.5 µM), for the others: at the top dose activity change, negative = inhibition, most hits filed as inhibitors | actives 0.21% (n = 410,000) | O94925 | GLS enzymatic activity, qHTS titration; further: on the % scale 0 is the no-effect control and ±100 the full control effect
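hKGA in 45 mM KH2PO4 pH 8.2, 0.02% Tween-20 with pin-transferred compounds; 1 mM L-glutamine (stock) plus glutamate oxidase/HRP/Amplex Red coupling added. Fluorescence read initially and after 30 min at RT.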
JMJD2A Tudor – inhibitors of human JMJD2A Tudor domain | actives 4.4% (n = 390,000) | Potency, µM (doses to about 114 µM), without a hit: top-dose activity change, negative = inhibition, hits mostly inhibitors | AlphaScreen JMJD2A-Tudor / H3K4me3 peptide binding | O75164; further: on the % scale 0 is the no-effect control and ±100 the full control effect; nearly all actives have a fitted effect of over 50% in size
Target sequence (O75164 whole entry, looked up, the tested form may be a part): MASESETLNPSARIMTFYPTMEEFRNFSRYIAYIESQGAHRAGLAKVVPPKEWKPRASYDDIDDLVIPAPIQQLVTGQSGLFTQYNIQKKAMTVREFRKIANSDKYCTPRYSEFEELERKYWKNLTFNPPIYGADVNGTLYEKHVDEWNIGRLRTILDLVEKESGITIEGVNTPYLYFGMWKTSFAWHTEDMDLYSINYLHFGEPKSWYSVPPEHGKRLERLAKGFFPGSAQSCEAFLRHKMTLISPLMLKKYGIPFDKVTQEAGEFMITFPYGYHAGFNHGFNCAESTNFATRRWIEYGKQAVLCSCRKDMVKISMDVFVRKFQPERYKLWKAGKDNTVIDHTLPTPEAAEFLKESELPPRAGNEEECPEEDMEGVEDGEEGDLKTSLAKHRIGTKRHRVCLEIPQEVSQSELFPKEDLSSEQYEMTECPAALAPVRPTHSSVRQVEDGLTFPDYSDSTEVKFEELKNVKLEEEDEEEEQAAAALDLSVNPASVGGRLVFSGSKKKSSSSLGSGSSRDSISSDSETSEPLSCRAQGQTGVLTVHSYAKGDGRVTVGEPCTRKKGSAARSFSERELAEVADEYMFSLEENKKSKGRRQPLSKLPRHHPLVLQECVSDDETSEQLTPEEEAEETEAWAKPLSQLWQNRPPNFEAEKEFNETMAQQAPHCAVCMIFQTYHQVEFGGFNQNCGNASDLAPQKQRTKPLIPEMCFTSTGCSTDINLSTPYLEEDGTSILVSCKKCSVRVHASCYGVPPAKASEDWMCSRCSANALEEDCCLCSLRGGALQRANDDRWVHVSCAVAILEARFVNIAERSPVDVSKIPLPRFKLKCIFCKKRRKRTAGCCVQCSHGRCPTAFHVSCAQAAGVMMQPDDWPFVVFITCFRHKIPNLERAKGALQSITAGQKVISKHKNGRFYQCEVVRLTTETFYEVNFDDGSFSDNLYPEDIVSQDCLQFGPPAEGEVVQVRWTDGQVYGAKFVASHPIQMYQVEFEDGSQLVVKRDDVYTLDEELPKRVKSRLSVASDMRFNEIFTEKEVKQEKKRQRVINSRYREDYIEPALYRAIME
HP1b binding inh – inhibitors of HP1-beta chromodomain binding to methylated histone tails. Potency, µM (highest dose often 114 µM), for inactives: top-dose activity change, negative = inhibition, usual class: inhibitors. AlphaScreen HP1-beta / biotin-H3K9me3 peptide binding. actives 0.56% (n = 390,000). P83916. AID 540317; further: nearly all actives have a fitted effect of over 70% in size
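AlphaScreen: HP1-beta (50 nM) preformed 30 min with biotin-H3(1-18)K9me3 peptide (50 nM) in PBS pH 7.4, 0.01% Tween-20. Compound added for 30 min at RT, then streptavidin donor/nickel chelate acceptor beads (10 ug/mL) for 30 min.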
BAZ2B block – blocks human BAZ2B. Q9UIF8. AlphaScreen BAZ2B-H3K14Ac peptide displacement. Potency, µM (top dose mostly 114 µM), without a hit: at the highest dose activity change, negative = inhibition, actives largely listed as inhibitors. actives 4.4% (n = 360,000); further: on the % scale 0 is the no-effect control and ±100 the full control effect; nearly all actives have a fitted effect of over 60% in size
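Compounds, titrated to a top concentration of 110 uM, were incubated 30 min at room temperature with preformed BAZ2B/acetyl-K14 H3 peptide complex (50 nM each). Proximity signal was measured by AlphaScreen after 20 min with beads.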
G9a block – blocks human histone lysine methyltransferase G9a | actives 8.8% (n = 350,000) | Potency, µM (top dose mostly 102 µM), inactives show at the top dose activity, negative = inhibition, usual class: inhibitors | G9a H3K9 monomethylation, AlphaScreen, 2 h | Q96KQ7; further: on the % scale 0 is the no-effect control and ±100 the full control effect; nearly all actives have a fitted effect of over 75% in size
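AlphaScreen read-out: biotin-H3K9 peptide (500 nM) methylation by 20 nM enzyme with 20 uM SAM, 2 h at room temperature after 15 min compound preincubation; anti-monomethyl H3K9 antibody plus donor/acceptor beads, 10 min dark.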
The depositor's hits bear a star; ? = inconclusive; . = no result shown; [ ] = dose if it differs, or a comment. The call rests on the fitted dose curve; in most records, active means well fitted curve in the direction sought with a large enough effect; inconclusive means small, poorly fitted or top-dose-only effect, or another doubt; inactive means no such curve, though single readings can be large; an effect the other way counts as inactive or inconclusive. Potency means the concentration at half of the fitted maximal effect.

SMILES | L3MBTL1 block | GLS inhibitor | JMJD2A Tudor | HP1b binding inh | BAZ2B block | G9a block
CC(C)(C)c1cc(CN(CCO)CCO)c(O)c(C(C)(C)C)c1 | -2% | -1% | -31% | 33% | -18% | .
Cn1c(=S)c2[nH]c(SCC3CCCO3)nc2n(C)c1=O (configuration not stated) | . | 16% | 4.5µM* | ? | . | .
CCc1ccc(N2CC(C(=O)Nc3nc4ccc(S(C)(=O)=O)cc4s3)CC2=O)cc1 (configuration not stated) | . | -13% | -21% | -33% | -2% | 40µM*
Cc1cc(C(=S)N2CCOCC2)c(C)n1-c1ccc(Cl)cc1 | -20% | 3% | 28µM* | 45µM* | 50µM* | 3.2µM*
S=C(Nc1ccc(-c2nc3ccccc3[nH]2)cc1)Nc1cccnc1 | . | -9% | -34% | -36% | -27% | 45µM*
O=c1c2ccccc2sn1-c1ccc(F)cc1 | -11% | 10µM* | 13µM* | 7% | 4.5µM* | 2%[0.501 µM]
COc1ccc(-n2c(SCC(=O)N3CCCC(C)C3)nnc2-c2cccnc2)cc1 (configuration not stated) | -6% | -13% | -1% | 18% | 9% | -3%
Cc1ccc2oc(=O)c3cc(C(=O)NCCCN4CCc5ccccc5C4)sc3c2c1 | -6% | -13% | -30% | 38% | ? | 32µM*
O=C(Nc1cccc(C(=O)N2CCN(c3ccc(Cl)cc3)CC2)c1)c1nsc2ccccc12 | . | 2% | -24% | 5%[57 µM] | -4% | -28%[59 µM]
CN(Cc1ccccc1)C(=S)Nc1cccnc1 | . | -8% | 56µM* | 6% | -22% | -6%
O=C(CC1C(=O)NCCN1CC1CCCCC1)NCc1cc(F)ccc1F (configuration not stated) | 7% | ? | 11µM* | -13% | -3% | .
NC(=O)C1CCN(Cc2nc3cc(C(F)(F)F)ccc3c(=O)[nH]2)CC1 | -1% | 9% | -10% | 26% | -24% | 14µM*
Cc1ccc(S(=O)(=O)N2CCC(c3ccncc3)CC2)c(C)c1 | . | -6% | -14% | 13% | -16% | -6%[59 µM]
OCC1O[C@H](O[C@H]2C(O)C(O)C(O)O[C@@H]2CO)C(O)C(O)C1O (some centres not stated) | . | -6% | . | . | . | -29%[12.7 µM]
COc1cccc(C(=O)NCCS(=O)(=O)N2CCCCCC2)c1 | 9% | 2% | -13% | 15% | -3% | ?
Cc1[nH]n(-c2ccccc2)c(=O)c1N=Nc1cccc(S(=O)(=O)N2CCOCC2)c1 | 0% | 7% | 56µM* | ? | -2% | -1%
Cc1ccc(CNC(=O)CN(c2ccc(Cl)cc2Cl)S(=O)(=O)c2ccccc2)cc1 | . | 1% | -4% | 36% | -7% | -27%[59 µM]
CCCCC[C@]12Cc3ccccc3C(O1)C1=C(CC(C)(C)CC1=O)O2 | . | . | . | . | 7%[22.9 µM] | .
CC1=CC(C)(C)N2C(=O)C(=Nc3ccc(O)cc3)c3cccc1c32 | 11µM* | ? | -29%[11.4 µM] | 40µM* | 35µM* | 5µM*
Cc1nc2cc(NCc3ccccc3O)ccc2n1Cc1ccccc1 | -15% | -29% | 32µM* | ? | 20µM* | .
COc1ccccc1-c1sc2ccccc2c1-c1ccc2c(c1)OCO2 | 4% | 0% | 27% | 50% | 6% | 4%
CC(C)(C)c1cc(-c2n[nH]c(=S)n2-c2ccccc2F)n[nH]1 | -5% | ? | 10µM* | 14% | -30% | ?
COC(=O)c1c(NC(=O)Cc2coc3cc(C)ccc23)sc2c1CCCC2 | . | 2% | -9% | 26% | -7% | 6%[59 µM]
COc1ccccc1C=NN1C(=O)CSC1=S | . | 23% | ? | ? | . | .
COc1ccc(C(=O)NCC(c2ccc3c(c2)OCO3)N2CCN(C)CC2)cc1OC (configuration not stated) | . | 2% | 0% | 55%[57 µM] | 39% | 12%[59 µM]
SMILES | L3MBTL1 block | GLS inhibitor | JMJD2A Tudor | HP1b binding inh | BAZ2B block | G9a block
O=[N+]([O-])c1cc(S(=O)(=O)N2CCOCC2)ccc1N1CCNCC1 | 1% | -4% | -21% | 8% | -6% | 50µM*
CN(C)C(=S)Nc1ccc(Cl)cc1 | -2% | 14% | -19% | 10% | -4% | -51%
O=Nc1ccc2oc(=O)ccc2c1 | . | . | . | . | . | 2.2µM*
Cc1ccc(OC(=O)c2ccncc2)c(C)c1 | 13% | -1% | 16% | 48% | 12% | 1%
CC(=O)NNC(=S)NC(=O)c1ccc(C)cc1 | -22% | 0% | 9% | 40% | ? | ?
O=C(CSc1nnc(-c2ccccc2Br)n1-c1ccccc1)c1ccc(F)cc1 | . | 6% | -22% | 20% | ? | -8%[59 µM]
CC1CCN(CCNC(=O)c2ccc3c(=O)n(Cc4ccc(Cl)cc4)c(=S)[nH]c3c2)CC1 | . | -6% | -16% | 28% | ? | 11%
Cn1nnnc1Sc1ncnc2scc(-c3ccccc3S(C)(=O)=O)c12 | . | . | -16% | . | . | .
